Measurements taken from the supplement of paper PMC6555819.

Legend:
Test in all cases: PBM binding z-score (relative to random genomic background probes); higher = stronger binding; sequences stand for … in GC…GCGATTGACAGCGTAGAATGAAGG
[1] = system: FXR:RXRa (NR concentration 270 nM, RXRa partner concentration 90 nM)
Procedure, shortened: (§1)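 Ligand-free nuclear receptor dimers were bound for 1 h to custom Agilent 4×180K protein-binding microarrays. Detection used antibodies against each partner (one per run). Binding z-scores rest on regression-normalized fluorescence, with random background probes as the reference.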

[2] = system: LXRa:RXRa (NR concentration 270 nM, RXRa partner concentration 90 nM)
Procedure, shortened: as §1

[3] = system: LXRa homodimer (NR concentration 270 nM)
Procedure, shortened: as §1

[4] = system: LXRb:RXRa (NR concentration 270 nM, RXRa partner concentration 90 nM)
Procedure, shortened: as §1

[5] = system: LXRb homodimer (NR concentration 270 nM)
Procedure, shortened: as §1

[6] = system: PPARa:RXRa (NR concentration 270 nM, RXRa partner concentration 90 nM)
Procedure, shortened: as §1

[7] = system: PPARg:RXRa (NR concentration 180 nM, RXRa partner concentration 90 nM)
Procedure, shortened: as §1

[8] = system: PPARg:RXRa 270nM:90nM, anti-RXR (NR concentration 270 nM, RXRa partner concentration 90 nM)
Procedure, shortened: as §1

[9] = system: PPARg:RXRa 30nM:10nM, anti-RXR (NR concentration 30 nM, RXRa partner concentration 10 nM)
Procedure, shortened: as §1

[10] = system: PPARg:RXRa 90nM:30nM, anti-RXR (NR concentration 90 nM, RXRa partner concentration 30 nM)
Procedure, shortened: as §1

[11] = system: PPARg:RXRa DBDmut IVT, anti-RXR (DBD mutation: RXRa K156A/R161A, NR concentration 270 nM, RXRa partner concentration 90 nM)
Procedure, shortened: as §1

[12] = system: PPARg:RXRa IVT, anti-PPARg (NR concentration 270 nM, RXRa partner concentration 90 nM)
Procedure, shortened: as §1

[13] = system: PPARg DBDmut:RXRa IVT, anti-PPARg (DBD mutation: PPARg1 K132A/R137A, NR concentration 270 nM, RXRa partner concentration 90 nM)
Procedure, shortened: as §1

[14] = system: PPARg DBDmut IVT, anti-PPARg (DBD mutation: PPARg1 K132A/R137A, NR concentration 270 nM)
Procedure, shortened: as §1

[15] = system: PPARg homodimer (NR concentration 180 nM)
Procedure, shortened: as §1

[16] = system: PXR:RXRa (NR concentration 270 nM, RXRa partner concentration 90 nM)
Procedure, shortened: as §1

[17] = system: PXR homodimer (NR concentration 270 nM)
Procedure, shortened: as §1

[18] = system: RARa:RXR (NR concentration 270 nM, RXRa partner concentration 90 nM)
Procedure, shortened: as §1

[19] = system: RARa homodimer (NR concentration 270 nM)
Procedure, shortened: as §1

[20] = system: RARb:RXRa (NR concentration 270 nM, RXRa partner concentration 90 nM)
Procedure, shortened: as §1

| Sequence | PBM binding z-score [1] | PBM binding z-score [2] | PBM binding z-score [3] | PBM binding z-score [4] | PBM binding z-score [5] | PBM binding z-score [6] | PBM binding z-score [7] | PBM binding z-score [8] | PBM binding z-score [9] | PBM binding z-score [10] | PBM binding z-score [11] | PBM binding z-score [12] | PBM binding z-score [13] | PBM binding z-score [14] | PBM binding z-score [15] | PBM binding z-score [16] | PBM binding z-score [17] | PBM binding z-score [18] | PBM binding z-score [19] | PBM binding z-score [20] |
| --- | --- | --- | --- | --- | --- | --- | --- | --- | --- | --- | --- | --- | --- | --- | --- | --- | --- | --- | --- | --- |
| TCTGCTAGGTCAACGATGGTCAGCTGATCTGCTA | 3.18 | 2.66 | -0.222 | 1.72 | 0.146 | 3.35 | 2.72 | 3.15 | 1.81 | 2.66 | 3.61 | 4.29 | -0.0935 | 1.17 | 0.984 | 1.58 | -0.669 | 2.3 | -0.39 | 4.03 |
| GCGACTGGGGCAAACCAGGTTACCATAAGGTTGG | 0.393 | 0.174 | -0.329 | 0.0865 | -0.736 | 1.37 | 1.43 | 1.51 | -0.386 | 0.602 | 4.47 | 3.82 | -1.05 | -0.639 | -0.0869 | 0.736 | -0.522 | 0.63 | -0.483 | 0.961 |
| CGTCCATGGTCAAAGGTCAGTGAAGAGATGACGG | 3.85 | 3.63 | 0.607 | 3.29 | 0.097 | 4.92 | 7.27 | 7.01 | 5.64 | 7.4 | 0.409 | 3.55 | 0.423 | 0.425 | 6.15 | 4.15 | 0.407 | 5.38 | 0.504 | 4.41 |
| CAAACTAGGTCACAGAGGTAAAAGTCCGTGCGTA | 4.42 | 3.37 | 0.644 | 2.58 | 0.501 | 5.38 | 9.21 | 7.63 | 5.5 | 7.27 | 8.62 | 8.89 | 3.39 | 1.6 | 2.55 | 2.53 | 0.79 | 3.47 | 0.948 | 4.35 |
| GGAACGAGGGCAAGTTGATAACAGAGTTTGATGG | 0.773 | 0.307 | -0.071 | 0.262 | -0.233 | 1.76 | 1.52 | 1.14 | 0.316 | 1.03 | 3.17 | 2.87 | 0.0927 | 0.0422 | 0.807 | 0.857 | 0.526 | 0.565 | -0.181 | 2.38 |
| CCTAGTTGGTCAGGAGGTAACACACCGGATATGA | 0.273 | 0.0725 | 0.325 | 0.204 | -0.0466 | 0.433 | 0.902 | 1.08 | 0.0146 | 0.419 | 0.719 | 1.36 | 0.594 | 0.266 | 1.37 | 0.0397 | 0.446 | 0.422 | 1.49 | 0.781 |
| ACAGACACGTGATGAAGGTAACTCAGGCTATCAT | 0.135 | 0.0254 | -0.272 | 0.133 | -0.0548 | -0.111 | 0.787 | -0.012 | 0.0893 | -0.0553 | -0.318 | -0.0146 | 0.501 | 0.226 | 0.142 | -0.0986 | 0.0203 | 0.352 | 0.63 | -0.138 |
